# Reference: PubChem BioAssay
# Where “and” joins values, the source holds several entries; their conditions need not be identical. Equal entries are not always repeated. Results filed as inconclusive are left out. Where a structure was tested more than once in an assay, its records may differ in their call. Calls of active or inactive are those of the source.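 The calls were made as follows, unless noted: active = compounds whose cell count with miR-34 switched on is under 0.7 times the count with it off; inactive = the rest.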
# Key:
# [1] = modulation of C. elegans fzo-1 (AID 1259413; call rule not given here;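 also: fzo-1 mutant C. elegans worms in liquid wells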); conditions: C. elegans fzo-1 modulator screen, mean read-out; stronger effect = higher value
# [2] = EMT-state selective cytotoxicity in co-culture – imaging, PC-3E GFP, TEM4-18 mCherry, primary screen (AID 1345086;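 active = compounds killing one labelled cell type while sparing the other, by normalised counts and ratio limits, not self-fluorescent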;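 as to all read-outs here: cells exposed to compound for 72 h before imaging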;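 as to red/green cell ratio (normalised): normalised mesenchymal count divided by normalised epithelial count so high means epithelial killing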); conditions: PC-3E GFP / TEM4-18 mCherry co-culture, imaging cell counts, at 1 µM; for red/green cell ratio (normalised): actives lie on both sides, counts scaled to control wells, 1 = unselective
# [3] = viability loss with induced miR-34 in A549 – imaging, A549 dox-inducible miR-34, nuclei and caspase counts, primary screen (AID 1347080); conditions: A549 miR-34 inducible, Hoechst nuclei count, 48 h
# [4] = MELAS cybrid and Rieske KO viability enhancers – cell-based, MELAS cybrids, Rieske KO mouse fibroblasts, CellTiter-Glo, primary screen (AID 1508586;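 active = mean z-score across replicates of 1.96 or higher in either the MELAS or the Rieske mutant cell line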;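 also: z relative to plate mean and SD of compound and empty wells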); conditions: low glucose
# [5] = blockers of cellular phospholipid synthesis – cell-based, LOPAC library, screen 4, primary screen (AID 1347384; call rule not given here); conditions: animal cells, phospholipid biosynthesis inhibition screen; at 10 µM
# [6] = tested on: Aerobactin synthetase IucA (Klebsiella pneumoniae); assay: inhibition of K. pneumoniae IucA enzyme – biochemical, Tocris library, absorbance (AID 1345561; call rule not given here;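 also: 100% = enzyme without compound and 0% = no enzyme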); conditions: purified IucA enzyme assay, absorbance (OD) read-out; stronger effect = lower value;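 tested at 8 µM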
# [7] = viability loss in pontine glioma line – cell-based, SU-DIPG-XVII, MIPE5.0, CellTiter-Glo, qHTS, dose response (AID 1347060; cut-off not given, nearly all actives have AC50 up to about 26 µM;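 also: cells exposed to compound for 48 hours before viability readout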); conditions: CellTiter-Glo ATP luminescence
# [8] = viability loss in pontine glioma line – cell-based, JHH-DIPG-1, MIPE4.0, CellTiter-Glo, qHTS, dose response (AID 1347062; cut-off not given, nearly all actives have AC50 up to about 27 µM;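 also: cells exposed to compound for two days before readout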); conditions: JHH-DIPG-1 viability, CellTiter-Glo ATP luminescence
# [9] = viability loss in pontine glioma line – cell-based, SU-DIPG-IV, MIPE4.0, CellTiter-Glo, qHTS, dose response (AID 1347063; cut-off not given, nearly all actives have AC50 up to about 30 µM;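 also: compound exposure lasted 48 hours before the viability readout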); conditions: CellTiter-Glo ATP luminescence
# [10] = viability loss in pontine glioma line – cell-based, SU-DIPG-XIII, MIPE5.0, CellTiter-Glo, qHTS, dose response (AID 1347064; cut-off not given, nearly all actives have AC50 up to about 23 µM;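 also: cells exposed to compound for 48 hours before the viability read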); conditions: CellTiter-Glo ATP luminescence
# [11] = viability loss in pontine glioma line – cell-based, SU-DIPG-XXV, MIPE5.0, CellTiter-Glo, qHTS, dose response (AID 1347065; cut-off not given, nearly all actives have AC50 up to about 26 µM;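 also: cells exposed to compound for 48 hours before ATP readout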); conditions: CellTiter-Glo ATP luminescence
# [12] = growth inhibition of DIPG cells – cell-based, MIPE4.0 library, CellTiter-Glo luminescence, qHTS (AID 1347066; cut-off not given, nearly all actives have AC50 up to about 30 µM;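 also: cells exposed to compound for 48 hours before readout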); conditions: SU-DIPG-VI viability, CellTiter-Glo ATP luminescence
# [13] = JHH-DIPG-1 glioma cell viability, MIPE5.0 library, CellTiter-Glo luminescence, qHTS (AID 1347067; cut-off not given, nearly all actives have AC50 up to about 26 µM;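 also: cells exposed to compound for 48 hours before readout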); conditions: JHH-DIPG-1 glioma viability, CellTiter-Glo ATP luminescence
# [14] = growth inhibition of DIPG cells – cell-based, MIPE5.0 library, qHTS (AID 1347068; cut-off not given, nearly all actives have IC50 up to about 30 µM;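 also: cells exposed to compound for 48 hours before viability readout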); conditions: SU-DIPG-XXV viability
# [15] = compounds altering HSF1 focus formation in cells – imaging, Selleck Cancer Library (AID 1347162; in the data active = plate-normalised HSF1 focus index below about 0.46); conditions: human cells, HSF1 nuclear foci imaging, at 10 µM; SSMD: measured here: HSF1 foci SSMD mean; cell count: measured here: cell number; plate-normalised HSF1 focus index: stronger effect = lower value
# [16] = measured here: epithelial PC-3E GFP cell survival
# [17] = measured here: mesenchymal TEM4-18 mCherry cell survival
# [18] = stronger effect = lower value, cell number ratio, induced over uninduced
# [19] = measured here: relative caspase fold change +Dox/-Dox
# [20] = measured here: total cells with miR-34 induction, stronger effect = lower value
# [21] = measured here: total cells without miR-34 induction
# [22] = MELAS cybrid survival, CellTiter-Glo 48 h, stronger effect = higher value
# [23] = Rieske KO mouse fibroblast survival, CellTiter-Glo 72 h
smiles,measurement,setting,value
CN1CCN(c2c(F)cc3c(=O)c(C(=O)O)cn4c3c2SCC4)CC1,mean signal,[1],251 (inactive)
same,red/green cell ratio (normalised),[2],1.06 (inactive) and 1.18 (inactive)
same,normalised cell number,[2]; [16],1.01 and 0.81
same,normalised cell number,[2]; [17],1.07 and 0.95
same,fold change,[3]; [18],0.974 (inactive) and 0.992 (inactive) and 0.895 (inactive)
same,fold change,[3]; [19],0.702 and 1.33 and 0.919
same,cell count,[3]; [20],7420 and 9770 and 9480
same,cell count,[3]; [21],7610 and 9850 and 10600
same,z-score,[4]; [22],0.206 (inactive) and 0.665 (inactive)
same,z-score,[4]; [23],0.617 and -0.349
CCc1c(C)[nH]c2c1C(=O)C(CN1CCOCC1)CC2 (centres undefined),mean signal,[1],257 (inactive)
same,red/green cell ratio (normalised),[2],1.03 (inactive)
same,normalised cell number,[2]; [16],0.94
same,normalised cell number,[2]; [17],0.96
same,fold change,[3]; [18],1.14 (inactive) and 0.913 (inactive) and 0.969 (inactive)
same,fold change,[3]; [19],1.35 and 0.853 and 0.538
same,cell count,[3]; [20],11100 and 9250 and 9310
same,cell count,[3]; [21],9700 and 10100 and 9610
same,outcome,[5],inactive
same,z-score,[4]; [22],0.0774 (inactive)
same,z-score,[4]; [23],-0.448
COc1cccc2c1C(=O)c1c(O)c3c(c(O)c1C2=O)C[C@@](O)(C(=O)CO)C[C@@H]3O[C@H]1C[C@H](N)[C@H](O)[C@H](C)O1,mean signal,[1],234 (inactive)
same,remaining activity,[6],110% (inactive)
same,AC50,[7],0.235 µM (active)
same,AC50,[8],0.332 µM (active)
same,AC50,[9],0.418 µM (active)
same,AC50,[10],0.934 µM (active)
same,AC50,[11],1.18 µM (active)
same,AC50,[12],2.35 µM (active)
same,AC50,[13],1.05 µM (active)
same,IC50,[14],7.42 µM (active)
same,SSMD,[15],-18.3
same,cell count,[15],7010
same,plate-normalised HSF1 focus index,[15],0.0593 (active)
same,z-score,[4]; [22],0.616 (inactive) and 7.1 (active)
same,z-score,[4]; [23],-1.64 and -0.526
CC(C)(C(=O)c1cccnc1)c1cccnc1,mean signal,[1],259 (inactive)
same,red/green cell ratio (normalised),[2],0.85 (inactive)
same,normalised cell number,[2]; [16],1.21
same,normalised cell number,[2]; [17],1.04
same,fold change,[3]; [18],0.962 (inactive) and 0.83 (inactive) and 0.921 (inactive)
same,fold change,[3]; [19],1.43 and 1.26 and 2.87
same,cell count,[3]; [20],10400 and 8590 and 12100
same,cell count,[3]; [21],10800 and 10300 and 13100
same,z-score,[4]; [22],0.55 (inactive)
same,z-score,[4]; [23],0.502
CN(C)CCCSc1ccccc1NC(=O)/C=C/c1ccccc1,mean signal,[1],241 (inactive)
same,remaining activity,[6],115% (inactive)
same,fold change,[3]; [18],0.891 (inactive) and 1.14 (inactive)
same,fold change,[3]; [19],0.895 and 0.508
same,cell count,[3]; [20],7810 and 9010
same,cell count,[3]; [21],8770 and 7880
same,z-score,[4]; [22],0.109 (inactive)
same,z-score,[4]; [23],-0.0543
O=c1c(-c2ccccc2)c1-c1ccccc1,mean signal,[1],254 (inactive)
same,fold change,[3]; [18],0.804 (inactive)
same,fold change,[3]; [19],1.52
same,cell count,[3]; [20],4690
same,cell count,[3]; [21],5830
